# HIF-2a inh – HIF-2a inhibition; 786-0 RCC cells HIF-2a reporter, luciferase luminescence, overnight; inhibition, % at 18.8 µM; actives 0.72% (n = 360,000);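 active = inhibition of the luminescence signal of 40% or more relative to plate controls, in a single-dose primary screen at 18.75 µM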
# Peg3 prom inh – reduces Peg3 promoter-driven luciferase expression in HeLa. HeLa PEG-Prom luciferase reporter, luminescence, overnight. inhibition, % at 20 µM. actives 1.7% (n = 360,000);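 active = inhibition of at least 50% at 20 µM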
# CF NFkB block – cystic fibrosis NF-kB activation inhibition; inhibition, % at 5 µM; KKLEB NF-kB-GFP reporter, PAF-induced, GFP fluorescence overnight; actives 0.86% (n = 360,000);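 active = at least 50% inhibition at 5 µM, scaled per plate between neutral and stimulator controls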;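 note: PAF is a Pseudomonas aeruginosa culture filtrate used as stimulus; plate controls were PAF-stimulated DMSO wells for no effect and unstimulated DMSO wells for full effect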
# TRPM1 prom inh – inhibitors of MITF-driven TRPM1 promoter in melanoma cells; SK-MEL-5 TRPM1 promoter luciferase, 24 h; inhibition, % at 12.5 µM; actives 0.83% (n = 330,000); AID 488899;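 active = mean inhibition across replicates of 60% or more, whatever share of single replicates reaches that level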
# KKLEB tox – counter-screen for CF NF-kB inhibitors: cytotoxicity; KKLEB CF airway cells viability, ATPlite luminescence, overnight; hits give low values; cells stimulated with P. aeruginosa culture filtrate; activity change (cytotoxicity), % at 5 µM; AID 602141; actives 0.36% (n = 360,000);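 active = corrected activity change at or below -50% at 5 µM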
# CHOP inh – CHOP inhibition in unfolded protein response | CHO-K1 CHOP-promoter luciferase, tunicamycin-induced, 15-18 h | actives 3.8% (n = 220,000) | inhibition, % at 10 µM;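 active = compounds that reduced the stress-induced luciferase reporter signal by more than about 70% of percent inhibition, limit read from the data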;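 note: 0% = tunicamycin plus vehicle and 100% = wells without tunicamycin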
# CF NFkB inh conf – CF NF-kB inhibition confirmation, single concentration. shares compounds with CF NFkB block. KKLEB CF airway cells, PAF-induced NF-kB-GFP fluorescence, overnight. inhibition, % at 5 µM. actives 64% (n = 1,300). AID 602472; in the data active = inhibition above about 40%;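 note: stimulus PAF is a Pseudomonas aeruginosa filtrate and not platelet activating factor; plate controls were DMSO wells with stimulus for no effect and unstimulated DMSO wells for full effect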
# Starred values were filed as active, the others as inactive; · = no result shown. Hits are enriched below; roughly 4.3% of the tested compounds scored in any of these assays.
SMILES,HIF-2a inh,Peg3 prom inh,CF NFkB block,TRPM1 prom inh,KKLEB tox,CHOP inh,CF NFkB inh conf
O=C(CNC(=O)c1ccccc1F)NCc1ccncc1,0,2,-10,-7,0,·,·
CCN(C[C@H]1N[C@@](Cc2ccccc2)(C(=O)OC)[C@H]2C(=O)N(Cc3ccccc3)C(=O)[C@@H]12)C(=O)Nc1ccc(C(F)(F)F)cc1,-60,31,51*,7,6,·,35
CCc1nc2ccc(C(=O)Nc3cccc(OCC(=O)N(C)C)c3)cn2c1N(C)Cc1cc2ccccc2s1,-19,73*,53*,·,-10,·,14
COc1cc(/C=C/C(=O)O)cc(S(=O)(=O)N(CC(C)C)CC(C)C)c1OC,14,4,1,5,0,-11,·
CCc1ccc(C2=NN(CCC(=O)NC(C)c3ccc4c(c3)OCCO4)C(=O)CC2)cc1 (stereo not given),18,1,7,6,4,41,·
COc1ccc(Nc2nc(-c3cccs3)nc3ccccc23)cc1S(=O)(=O)N1CCOCC1,-83,55*,90*,6,-36,·,103*
COc1ccc(NC(=O)Cn2ncc(Cl)c(Cl)c2=O)cc1S(=O)(=O)N1CCOCC1,37,97*,55*,-5,-14,-56,18
CCN(c1ccc(OC)cc1)c1ncnc2nc[nH]c12,18,13,66*,-9,3,50,86*
O=C(NC1CCCC1)C1c2ccccc2OCC(=O)N1CCc1ccccc1 (stereo not given),14,·,·,·,·,·,·
COc1cccc(-c2ccc3ncnc(NCc4cccnc4)c3c2)c1,26,29,71*,-5,-16,·,83*
c1ccc2c(-c3cncc4ccccc34)cncc2c1,35,20,76*,-3,-32,·,43*
CC(=O)Nc1ccc(NC(=O)c2ccc3sc([C@H]4C[C@H](O)[C@@H](CO)O4)nc3c2)cc1,5,1,7,·,-3,·,·
CS(=O)(=O)n1nc(OC(=O)c2cccc3ccccc23)cc1N,10,-32,66*,19,-34,-34,17
COC(=O)c1ccc(-c2ccc(OC)c([C@H]3[C@H]4C=CC[C@@H](C)[C@@H]4C(=O)N3Cc3ccccc3)c2)cc1,24,29,66*,-23,-12,21,53*
Cc1ccccc1S(=O)(=O)Cc1ccc(C(=O)N2CCN(c3cccc(C)c3C)CC2)o1,10,70*,68*,53,-24,·,63*
CN(C(=O)CC1C(=O)NCCN1Cc1cccc(C(F)(F)F)c1)C1CCOCC1 (stereo not given),11,8,8,-1,2,·,·
COc1ccc(CN(CCC(c2ccc(F)cc2)C2CCOC(C)(C)C2)C(=O)c2ccco2)cc1 (stereo not given),2,51*,74*,10,-15,14,49*
COc1ccc(S(=O)(=O)N2CCN(C(=O)c3ccc4ccccc4n3)CC2)cc1,-44,-14,9,-3,8,·,·
COc1cccc(C=NNC(=O)C(C)SC(C)C(=O)NN=Cc2cccc(OC)c2)c1 (stereo not given),3,6,5,9,-5,·,·
CCSc1nc(-c2ccccc2)c2cc(Cl)ccc2n1,16,14,18,-1,5,58,·
CC1CCCCN1CCCNC(=O)CN1C(=O)c2cccnc2Oc2ccccc21 (stereo not given),17,-3,-10,-2,11,·,·
CCOC(=O)c1c(C)cc2c(CO)n[nH]c(=O)c2c1C,10,27,51*,·,-14,·,48*
CC(C)c1onc(C(=O)N2CCN(c3ccccc3)CC2)c1[N+](=O)[O-],0,-8,23,-2,0,1,·
CC1CC2C3CCC4=CC(=O)C=CC4(C)[C@@]3(Cl)C(O)CC2(C)C1(O)C(=O)CO (stereo not given in full),13,-5,66*,-15,13,·,16
CCOc1ccccc1NC(=S)Nc1ccc2cn[nH]c2c1,-60,-53,58*,-9,2,18,67*
SMILES,HIF-2a inh,Peg3 prom inh,CF NFkB block,TRPM1 prom inh,KKLEB tox,CHOP inh,CF NFkB inh conf
Cc1ccc(NC(=O)c2ccccc2NS(=O)(=O)c2ccc(Cl)s2)cc1S(=O)(=O)N1CCOCC1,-8,-17,57*,21,-49,15,80*
Cc1ccc(NC(=O)COC(=O)CCC2CCCC2)cc1S(=O)(=O)N1CCOCC1,6,-9,12,5,2,·,·
C#CCNC(=O)C[C@@H]1C[C@@]2(C(=O)OC)CC(C)(C)CC=C2N(Cc2ccccc2)C1=O,-1,·,·,·,·,·,·
Cc1ccc(NC(=O)c2nc[nH]c2C(=O)NCCCNC(=O)c2[nH]cnc2C(=O)Nc2ccc(C)cc2)cc1,2,84*,52*,-26,-13,·,79*
Cc1ccc(NC(=O)NC2(C(=O)NCc3ccccc3)CCCCC2)cc1,15,12,14,1,-2,66,·
C[C@H](CO)N1C[C@H](C)[C@H](CN(C)S(=O)(=O)c2ccc(Cl)cc2)OCc2ccccc2-c2c(n(C)c3ccccc23)C1=O,-48,40,86*,·,-6,·,4
CCCCOc1ccc(C(=O)NNC(=O)c2cnccn2)cc1OC,22,24,0,10,-18,·,·
COc1ccc2ncn(-c3ccccc3)c2c1,12,-3,58*,-38,-6,32,57*
CC(=O)N1CCN(C2c3cccc4cccc(c34)C2NS(=O)(=O)c2ccccc2)CC1 (stereo not given),-2,17,-4,3,-2,-1,·
Cc1ccnc(NC(=O)c2ccc([N+](=O)[O-])o2)c1,-138,-66,51*,13,3,-7,20
Cc1ccc2c(c1)C(=O)C(=O)N2Cc1ccc(Br)cc1,-8,-26,62*,17,-22,·,81*
CC1(Cc2ccc(Cl)cc2)C(=O)Nc2ccc(-c3cccnc3)cc21 (stereo not given),16,23,79*,·,-30,·,91*
CCOc1ccc(-c2c[n+]3c(n2-c2ccccc2)CCCCC3)cc1,14,7,-7,43,-1,-7,·
COc1ccc(NC(=O)N(C)C[C@H]2OCCCC[C@@H](C)Oc3ccc(NC(=O)c4ccccc4)cc3C(=O)N([C@H](C)CO)C[C@@H]2C)cc1,-4,-18,12,·,-3,·,·
CCN(CC(=O)Nc1ccc(OC)cc1)C(=O)c1cc(-c2cccs2)nn1-c1ccccc1,10,50,54*,10,-11,·,51*
Cc1ccc2nsnc2c1NC(=O)c1ccc([N+](=O)[O-])o1,38,22,73*,47,7,·,37
CCNC(=O)N(C)c1c(CC)nc2ccc(C(=O)N3CCN(C(=O)c4ccco4)CC3)cn12,7,1,-11,·,2,·,·
O=C1CC(=O)OC(c2ccc([N+](=O)[O-])cc2)O1,86*,103*,90*,·,-22,·,111*
CCCOc1cccc(C2C(C(=O)c3cc4ccccc4o3)=C(O)C(=O)N2c2cc(C)on2)c1 (stereo not given),-2,4,66*,-7,-2,·,24
COCCN(C(=O)c1ccc2c(c1)S(=O)(=O)N=C1CCCCCN12)c1c(N)n(CC(C)C)c(=O)[nH]c1=O,5,16,-22,4,3,·,·
c1ccc2c(c1)Nc1ccncc1S2,25,0,52*,-7,-4,32,77*
COc1ccc(COc2cc(-c3cccc(OC)c3)nc3ccc(NC(=O)c4cccnc4)cc23)cc1,17,54*,80*,4,-17,-9,92*
